These results are taken from PubChem BioAssay (NCATS).

Test [1] is described as follows: Quantitative High-Throughput drug screen in 47 multiple myeloma cell lines against the NCATS MIPE library collection: KMS34_JCRB cell viability assay (AID 1918985). Note: nearly all actives have a fitted effect of over 40% in size. Note: potency is the fitted concentration of half-maximal effect. The essentials: (§1)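 500 cells/well per myeloma line exposed to pinned MIPE 4.0 compounds for 48 h at 37 °C, 5% CO2. Viability read as ATP by CellTiter-Glo luminescence, normalised to DMSO-only (100%) and media-only (0%) wells.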

Test [2] can be described thus: Quantitative High-Throughput drug screen in 47 multiple myeloma cell lines against the NCATS MIPE library collection: OCIMY5_PLB cell viability assay (AID 1918988). Note: nearly all actives have a fitted effect of over 65% in size. Note: potency is the fitted concentration of half-maximal effect. The essentials: as §1
Test [3] is described as follows: Quantitative High-Throughput drug screen in 47 multiple myeloma cell lines against the NCATS MIPE library collection: OPM1_PLB cell viability assay (AID 1918989). Note: nearly all actives have a fitted effect of over 40% in size. Note: potency is the fitted concentration of half-maximal effect. The gist of the method: as §1
A short description of test [4]: Quantitative High-Throughput drug screen in 47 multiple myeloma cell lines against the NCATS MIPE library collection: SKMM1_PLB cell viability assay (AID 1919863). Note: nearly all actives have a fitted effect of over 35% in size. Note: potency is the fitted concentration of half-maximal effect. To be noted: SKMM1 myeloma viability, CellTiter-Glo ATP, 48 h; viability: stronger effect = lower value. The essentials: as §1
For orientation: Cellular ATP, detected with luciferase, serves as a proxy for viable cell number.

A short description of test [5]: Quantitative High-Throughput drug screen in 47 multiple myeloma cell lines against the NCATS MIPE library collection: VP6_DJ cell viability assay (AID 1919867). Note: nearly all actives have a fitted effect of over 40% in size. Note: potency is the fitted concentration of half-maximal effect. The gist of the method:
as §1

The nature of test [6]: Quantitative High-Throughput drug screen in 47 multiple myeloma cell lines against the NCATS MIPE library collection: PE2_PLB cell viability assay (AID 1919869). Note: nearly all actives have a fitted effect of over 35% in size. Note: potency is the fitted concentration of half-maximal effect. The essentials: as §1
Test [7] in a line: Quantitative High-Throughput drug screen in 47 multiple myeloma cell lines against the NCATS MIPE library collection: PCM6_Riken cell viability assay (AID 1919870). Note: nearly all actives have a fitted effect of over 30% in size. Note: potency is the fitted concentration of half-maximal effect. The essentials:
as §1

Test [8] can be described thus: Quantitative High-Throughput drug screen in 47 multiple myeloma cell lines against the NCATS MIPE library collection: RPMI8226_ATCC cell viability assay (AID 1919871). Note: nearly all actives have a fitted effect of over 30% in size. Note: potency is the fitted concentration of half-maximal effect. The gist of the method: as §1
The nature of test [9]: Quantitative High-Throughput drug screen in 47 multiple myeloma cell lines against the NCATS MIPE library collection: OPM2_DSMZ cell viability assay (AID 1919872). Note: nearly all actives have a fitted effect of over 30% in size. Note: potency is the fitted concentration of half-maximal effect. The essentials:
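CellTiter-Glo luminescence (ATP) after 48 h compound exposure, 37C/5% CO2; 500 cells/well; MIPE 4.0 approved/investigational drugs pinned in; DMSO = 100%, media only = 0% viability.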

Test [10] is described as follows: Quantitative High-Throughput drug screen in 47 multiple myeloma cell lines against the NCATS MIPE library collection: KMS11_JCRBsus cell viability assay (AID 1919873). Note: nearly all actives have a fitted effect of over 50% in size. Note: potency is the fitted concentration of half-maximal effect. The essentials: as §1
Test [11] in a line: Quantitative High-Throughput drug screen in 47 multiple myeloma cell lines against the NCATS MIPE library collection: KMS28BM_JCRB cell viability assay (AID 1919874). Note: nearly all actives have a fitted effect of over 35% in size. Note: potency is the fitted concentration of half-maximal effect. The gist of the method:
as §1

The nature of test [12]: qHTS drug screen for cell cycle checkpoint inhibitors in PARPi-resistant BRCA-mutant ovarian cancer cell lines. (AID 1963452; calls by dose curve). To be noted: PEO1/OlaR viability, CellTiter-Glo luminescence, 96 h, stronger effect = lower value. The gist of the method:
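PEO1, PEO4 and PEO1/OlaR ovarian cancer cells, 600 per well, exposed 96 h at 37C to a dilution series. Viability read by CellTiter-Glo luminescence, normalized to DMSO and empty wells; activity summarized as Z-AUC.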
On the technique in general: qHTS replaces the single test concentration by a dilution series.

Test [13] is described as follows: qHTS for identification of novel therapeutic agents for treatment of microphthalmiaassociated transcription factor (MiT) renal cell carcinoma (RCC) (AID 1963991).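 Note: curves scaled with 100% = DMSO viability and 0% = empty wells.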 To be noted: CellTiter-Glo, 48 h, stronger effect = lower value. The gist of the method: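 UOK109/UOK124/UOK145 (TFE3 fusions, three partners); 500 cells/well; MIPE v4.0, 1912 cpds, 11 conc.; 48 h, 37 C; CellTiter-Glo, 15 min RT; lum. Norm.: DMSO 100%, empty 0%.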

A short description of test [14]: qHTS profiling for inhibitors of Plasmodium falciparum proliferation (AID 504749).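 Note: 0% = DMSO vehicle and full inhibition = artemisinin control; nearly all actives have a fitted effect of over 60% in size.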 To be noted: P. falciparum in erythrocytes, SYBR Green DNA, 72 h, at 28.7 µM (top of the series). The gist of the method:
(§2)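 P. falciparum-infected erythrocytes (0.3% parasitemia, 2.5% hematocrit) incubated with compound 72 h at 37 C, 5% CO2. Parasite DNA detected by SYBR Green after lysis, overnight at room temperature; normalised to 0.29 uM artemisinin and DMSO.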

The next test concerns 3D7. Described as above. To be noted: P. falciparum in erythrocytes, SYBR Green DNA, 72 h; series mostly up to 28.7 µM. The gist of the method:
as §2

Test [15] is described as follows: Quantitative High-Throughput drug screen in 47 multiple myeloma cell lines against the NCATS MIPE library collection: U266_ATCC cell viability assay (AID 1919864). Note: nearly all actives have a fitted effect of over 35% in size. Note: potency is the fitted concentration of half-maximal effect. The essentials:
as §1

Test [16] in a line: Quantitative High-Throughput drug screen in 47 multiple myeloma cell lines against the NCATS MIPE library collection: XG6_PLB cell viability assay (AID 1919865). Note: nearly all actives have a fitted effect of over 40% in size. Note: potency is the fitted concentration of half-maximal effect. The gist of the method:
as §1

Test [17] in a line: Quantitative High-Throughput drug screen in 47 multiple myeloma cell lines against the NCATS MIPE library collection: XG1_PLB cell viability assay (AID 1919866). Note: nearly all actives have a fitted effect of over 35% in size. Note: potency is the fitted concentration of half-maximal effect. The essentials: as §1
The nature of test [18]: Quantitative High-Throughput drug screen in 47 multiple myeloma cell lines against the NCATS MIPE library collection: UTMC2_PLB cell viability assay (AID 1919868). Note: potency is the fitted concentration of half-maximal effect; nearly all actives have a fitted effect of over 55% in size. To be noted: CellTiter-Glo ATP luminescence, 48 h; viability (% of DMSO control): at 45.8 µM (top of the series) unless noted. The essentials: as §1
Where [19] appears, read: measured here: PEO1 parental Z-AUC.
Setting [20] is: TFE3-RCC UOK109 viability, measured here: UOK109 Z-AUC.
Where [21] appears, read: TFE3-RCC viability, measured here: UOK124 Z-AUC.
Setting [22] is: TFE3-RCC viability, measured here: UOK145 Z-AUC.

Inconclusive results are not listed. Activity calls are given as the source filed them. Unless noted, calls come from the whole dose curve; as a rule, active = well fitted curve in the direction sought with a large enough effect; inconclusive = small, poorly fitted or top-dose-only effect, or another doubt; inactive = no such curve, though single readings can be large; an effect the other way counts as inactive or inconclusive.

As usually defined, the viability is a read-out of living cells in per cent, often relative to untreated cells. `CN1c2cc(O)c(N=NC(N)=O)cc2CC1S(=O)(=O)O` (stereo not given): the Potency entry in [1], in [2], in [3], in test [5], in test [6] and in test [7] was “inactive” throughout. Further, the Potency entry (in test [8]; in [10]; in test [11]; in the test with 3D7) was “inactive” each time. Also, the viability in test [4] is 97.7% (inactive). In test [9], the Potency was 14.8 µM (active). Besides, the Z-AUC in test [12] was 1.01 (inactive); in [12] (setting [19]), 0.677; in [12] (measured here: PEO4 Z-AUC), 1.13. The z-score in [13] (setting [20]) was determined as 0.359; in test [13] (setting [21]), 0.697; in [13] (setting [22]), 0.51. The results for the activity, negative = inhibition in test [14] (parasite line A) and in test [14] (parasite line B) were -0.188% (inactive) and 7.8% (inactive), respectively.
As for `CC(=O)Nc1sc2c(c1-c1nc3ccccc3s1)CNC2`, the Potency in test [1] was 6.62 µM (active); in test [2], 16.6 µM (active); in test [3] it was 18.7 µM (active); in [4], 16.6 µM (active); in [15], 16.6 µM (active); in test [16], 9.35 µM (active). The Potency is 14.8 µM (active) in [17]; 11.8 µM (active) in test [5]; 20.9 µM (active) in test [6]; 14.8 µM (active) in test [7]; 14.8 µM (active) in [8]; 13.2 µM (active) in test [10]. Moreover, the Potency in [11] was 14.8 µM (active).
With `CN(c1ncccc1CNc1nc(Nc2ccc3c(c2)CC(=O)N3)ncc1C(F)(F)F)S(C)(=O)=O`, the Potency in test [1] is 8.33 µM (active); in test [2], 5.26 µM (active); in test [3], 4.69 µM (active); in [15], 9.35 µM (active); in [16] it was 3.72 µM (active); in [17], 3.32 µM (active). Besides, the Potency in test [5] was 2.64 µM (active); in [18] it was 2.35 µM (active); in test [6], 3.32 µM (active); in [7], 2.35 µM (active); in test [8] it was 8.33 µM (active); in test [9], 7.43 µM (active). In addition, the Potency in [10] was 2.64 µM (active); in [11] it was 6.62 µM (active). The Z-AUC in test [12] was -0.236 (inactive); in test [12] (setting [19]), -0.701; in test [12] (measured here: PEO4 Z-AUC) it was -0.665.
As to `Cn1c2cc(S(C)=O)sc2c2cnn(Cc3cccc(N)c3)c(=O)c21` (stereo not given), the Potency entry in [1], in [3], in test [15], in [16], in test [17] and in test [7] was “inactive” each time. Also, the Potency result in test [8], in test [9], in [10] and in test [11] was “inactive” throughout. Further, the viability in test [4] was 114% (inactive). Further, the Z-AUC in [12] was 1.34 (inactive); in test [12] (setting [19]), 0.817; in test [12] (measured here: PEO4 Z-AUC), 0.912. Also, the figures for the z-score in test [13] (setting [20]), in test [13] (setting [21]) and in test [13] (setting [22]) were 0.336, 0.595 and 0.401, respectively.
In the case of `Cc1ccc(S(=O)(=O)Nc2cc(Cl)ccc2C(=O)Nc2nc(-c3ccccc3)cs2)cc1`, the Potency in [1] was 20.9 µM (active); in test [3], 4.69 µM (active); in test [4], 16.6 µM (active); in [15] it was 20.9 µM (active); in test [5], 6.62 µM (active); in test [6] it was 5.9 µM (active). In addition, the Potency is 16.6 µM (active) in [8] and 10.5 µM (active) in test [10]. Further, the Z-AUC is -0.703 (inactive) in test [12], -0.778 in [12] (setting [19]) and -1.08 in [12] (measured here: PEO4 Z-AUC).
Regarding `CNC(=O)c1ccc(-c2cnc3ncc(Cc4ccc5ncccc5c4)n3n2)cc1F`, the Potency entry in test [1], in test [3], in [15], in test [5], in test [9] and in [10] was “inactive” each time. The Potency entry in test [11] was “inactive”. For the same compound, the Potency in test [2] was 23.5 µM (active). In addition, in test [4], the viability is 133% (inactive). In addition, the Z-AUC in test [12] was -0.273 (inactive); in test [12] (setting [19]), 1.03; in test [12] (measured here: PEO4 Z-AUC), 0.0538.
